A selection: hits, their analogues and other compounds. The true share with any hit is near 11%.
HttQ103 aggreg: qHTS Multiplex Assay to Identify Dual Action Probes in a Cell Model of Huntington: Aggregate Formation (GFP) | PC12 HttQ103-GFP aggregates, Acumen cytometry, 40 h | 220,000 tested, 1.1% active | AID 1688, 2009 | Potency, µM (top dose mostly 46.1 µM), for inactives: at the top dose activity change, negative = inhibition, usual class: inhibitors; active = well fitted curve in the direction sought with a large enough effect; inconclusive = small, poorly fitted or top-dose-only effect, or another doubt; inactive = no such curve, though single readings can be large; an effect the other way counts as inactive or inconclusive; note: potency is the fitted concentration of half-maximal effect; % is set by controls: 0 for no effect and ±100 for the full control effect; nearly all actives have a fitted effect of over 60% in size
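Ecdysone-promoter PC12 model expressing HTT exon 1 Q103 fused to GFP, induced by tebufenozide at 100 nM final. Compounds titrated; aggregates sized 1–25 µm scored on a 488 nm laser cytometer.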
PNC assembly inh: High Content Assay for Compounds that inhibit the Assembly of the Perinucleolar Compartment. AID 2417, 2010. PC3M PTB-GFP, PNC prevalence imaging, 16 h; active compounds read low. activity change (PNC), negative = inhibition, % at 10 µM. 140,000 tested, 3.1% active;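 active = readout at or below -70, meaning at least 70% loss of cells showing the perinucleolar compartment, a nuclear body marking cancer cells; inconclusive = readout between -30 and a set limit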;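 note: plate controls were DMSO wells for no effect and camptothecin positive control wells for full effect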
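Read-out is percentage of cells bearing a perinucleolar compartment, from automated 20x imaging of fixed, Hoechst-stained PC3M PTB-GFP cells. Cells were seeded 4 h, then exposed 16 h to compound (23 nl of library stock) in duplicate plates.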
GoLoco inh red: qHTS Assay for Inhibitors of RGS12 GoLoco Motif Activity (Red Fluorophore); AID 880, 2007; Potency, µM (series often up to 61.6 µM), for inactives: at the highest dose activity, negative = inhibition, most hits filed as inhibitors; Gai1:RGS12 GoLoco peptide FP, rhodamine, 10 min; 230,000 tested, 0.44% active; active = well fitted inhibition curve with a large enough effect, not every such curve was filed as active; inactive = no such curve, though single readings can be large or run the other way; note: potency is the fitted concentration of half-maximal effect; % is set by controls: 0 for no effect and ±100 for the full control effect; nearly all actives have a fitted effect of over 30% in size
HTT cytoprotect: qHTS Multiplex Assay to Identify Dual Action Probes in a Cell Model of Huntington: Cytoprotection (ATP) | PC12 HTT-Q103 induced, cytoprotection, ATP luminescence, 40 h | Potency, µM (series often up to 56.4 µM), inactives show cytoprotection (ATP increase), most hits filed as activators | 230,000 tested, 0.14% active | AID 1471, 2008; active = well fitted curve in the direction sought with a large enough effect; inconclusive = small, poorly fitted or top-dose-only effect, or another doubt; inactive = no such curve, though single readings can be large; an effect the other way counts as inactive or inconclusive; note: potency is the fitted concentration of half-maximal effect; % of control where 0% means no effect; nearly all actives have a fitted effect of over 45% in size
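Quantitative HTS on tebufenozide-induced (100 nM) PC12 cells expressing HTTQ103 exon 1–GFP; compounds tested as a concentration series; survival measured via cellular ATP.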
HPGD inh: qHTS Assay for Inhibitors of HPGD (15-Hydroxyprostaglandin Dehydrogenase); 15-hydroxyprostaglandin dehydrogenase [NAD(+)] (Homo sapiens), P15428; 150,000 tested, 4.3% active; Potency, µM, inactives show top-dose activity change, negative = inhibition, hits mostly inhibitors; AID 894, 2007; purified HPGD, NADH fluorescence kinetic, PGE2 substrate; note: potency is the fitted concentration of half-maximal effect; % is set by controls: 0 for no effect and ±100 for the full control effect
Target sequence (P15428 whole entry, looked up): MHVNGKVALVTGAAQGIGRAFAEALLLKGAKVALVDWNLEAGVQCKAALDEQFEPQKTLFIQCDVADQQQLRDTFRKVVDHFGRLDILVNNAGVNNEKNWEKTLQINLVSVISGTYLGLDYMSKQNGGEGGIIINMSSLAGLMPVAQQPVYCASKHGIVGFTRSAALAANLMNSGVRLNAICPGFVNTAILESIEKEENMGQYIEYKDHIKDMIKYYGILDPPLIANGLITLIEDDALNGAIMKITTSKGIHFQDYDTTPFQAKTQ
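20 nM HPGD preincubated 15 min at room temperature with compound in 50 mM Tris-HCl pH 8, 0.01% Tween 20. Started with 1 mM NAD+ and 30 uM prostaglandin E2; NADH fluorescence (360/450 nm) read 5 times over 30-s intervals, last minus first.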
ALDH1A1 inh: qHTS Assay for Inhibitors of Aldehyde Dehydrogenase 1 (ALDH1A1); 220,000 tested, 7.3% active; Purified ALDH1A1, NADH fluorescence, propionaldehyde substrate; AID 1030, 2008; Aldehyde dehydrogenase 1A1 (Homo sapiens), P00352; Potency, µM (doses to about 75.3 µM), for inactives: at the top dose activity, negative = inhibition, hits mostly inhibitors;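 note: potency is the fitted concentration of half-maximal effect; plate controls were no enzyme wells and a reference inhibitor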
Target sequence (P00352 whole entry, looked up): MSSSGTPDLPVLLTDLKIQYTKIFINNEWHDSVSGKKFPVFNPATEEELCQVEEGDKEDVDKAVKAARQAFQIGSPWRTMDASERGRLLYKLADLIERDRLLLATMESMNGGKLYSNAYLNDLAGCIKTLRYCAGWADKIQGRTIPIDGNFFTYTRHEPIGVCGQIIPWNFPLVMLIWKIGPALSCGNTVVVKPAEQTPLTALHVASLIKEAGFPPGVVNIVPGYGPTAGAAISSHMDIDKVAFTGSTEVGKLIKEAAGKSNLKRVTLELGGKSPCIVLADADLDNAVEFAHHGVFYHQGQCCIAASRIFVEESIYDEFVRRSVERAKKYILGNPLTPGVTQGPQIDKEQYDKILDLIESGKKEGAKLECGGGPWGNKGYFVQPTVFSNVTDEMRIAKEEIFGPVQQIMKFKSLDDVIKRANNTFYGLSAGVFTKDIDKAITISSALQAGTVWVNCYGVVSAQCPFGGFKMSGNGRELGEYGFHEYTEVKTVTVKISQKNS
* = called active by the depositor; u = inconclusive; x = not tested or not shown; [ ] = another dose, or the depositor's remark. Unless noted, calls come from the whole dose curve; as a rule, active = well fitted inhibition curve with a large enough effect (not every such curve was filed as active); inconclusive = small, poorly fitted or top-dose-only effect, or another doubt; inactive = no such curve, though single readings can be large or run the other way.

SMILES	HttQ103 aggreg	PNC assembly inh	GoLoco inh red	HTT cytoprotect	HPGD inh	ALDH1A1 inh
Cc1cc(C)c2nc3s/c(=C/c4ccc5c(c4)n(C)c(=O)n5C)c(=O)n3c2c1	u	4	45%	-20%[10 µM]	16µM*	18µM*
CC(=O)Nc1ccc(Nc2ccccc2)cc1	-15%[9.22 µM]	x	5%	6%[10 µM]	x	x
N=C1C(c2nc3ccccc3s2)=C(O)CN1Cc1ccco1	0%	12	1%	-23%	u	22µM*
O=C(Cc1ccccc1)Nc1ccc(NC(=O)c2cccs2)cc1Cl	-12%[9.22 µM]	x	8%	7%[10 µM]	x	-9%
CCn1c(SCc2ccccc2)nnc1-c1cccnc1	0%[9.22 µM]	x	17%	-16%[10 µM]	x	u
CCCc1cc(C(=O)N/N=C/c2ccc(CC)s2)c2ccccc2n1	-15%	59	-3%	-83%	-14%	-4%
CCOC(=O)C1=C(C)N=C2SC(C)C(=O)N2C1c1ccc(OC(C)=O)c(OC)c1 (stereo not given)	6%	-100*	72%	6%[10 µM]	-2%	-2%
Cc1cc(C)c(COc2ccc(/C=N/n3c(C)n[nH]c3=S)cc2)c(C)c1	12%	44	9%	26%[10 µM]	10µM*	u
Cc1ccc(S(=O)(=O)NCCC(=O)NCc2ccc3c(c2)OCO3)cc1C	3%	-10	-6%	-7%	-3%	7.9µM*
CCc1c(C)sc(NC(=O)CSc2nc3c(c(C(F)(F)F)n2)CCc2ccccc2-3)c1C#N	-10%	-29	-5%	-1%[10 µM]	22µM*	22µM*
Cc1ccc(C(=O)N/N=C2\CC3CC=CC23)c(C)c1 (stereo not given)	21%	x	10%	-53%	x	5%
O=C(N/N=C\c1ccc(-c2ccccc2[N+](=O)[O-])o1)C1COc2cc3ccccc3cc2O1 (stereo not given)	-3%	u	14%	-31%	-14%	-5%
CCCc1c(C)nc2ccccc2c1SCCC#N	3.2µM*	u	-4%	-41%[10 µM]	-27%	18%
CCCC12CN3CC(C)(CN(C1)C3c1ccc(OC)cc1)C2=O (stereo not given)	-5%	3	4%	18%	-1%	u
Cc1ccc(/C=N\NC(=O)C2COc3cc4ccccc4cc3O2)o1 (stereo not given)	-8%	-12	39%	-4%	14µM*	u
COC(=O)CC1C(C)(C)C2(O)OC34CC2C(=O)[C@@]1(C)C3CC[C@]1(C)C4=CC(=O)OC1c1ccoc1 (stereo not given in full)	x	x	1%	-31%	u	9%
O=C(c1ccccc1)N1CCN(C(=O)c2ccccc2)CC1	10%	36	4%	-15%[10 µM]	0%	1%
Cn1c2ccccc2c2nn(-c3ccccc3)c(=O)cc21	-8%	47	7%	0%	-16%	13µM*
COc1ccc(C(=O)N2CCC(C(=O)O)CC2)cc1	2%	39	5%	2%	-3%	-6%
COc1ccc(C2(CNC(=O)/C=C\c3ccco3)CCCC2)cc1OC	u	u	54%	3%[10 µM]	u	3.5µM*
O=C(/C=C/c1c(Cl)nc2ccccn12)N1CCCCC1	0%	x	9%	-38%	x	11µM*
O=C(Nc1c(Cl)cc(Cl)cc1-c1nc2ccccc2s1)c1ccc(Br)o1	-6%	u	-4%	11%	u	u
O=C(Nc1nc(-c2ccccn2)cs1)c1cc(Cl)ccc1[N+](=O)[O-]	u	x	9%	-29%[10 µM]	x	10µM*
COc1ccccc1N1CCN(CC(=O)c2ccc3ccn(C(C)=O)c3c2)CC1	-13%	-11	10%	-13%	-12%	u
CCCCn1c(SCC(=O)c2ccccc2)nc2ccsc2c1=O	-18%	-16	13%	11%[10 µM]	-1%	7.1µM*
SMILES	HttQ103 aggreg	PNC assembly inh	GoLoco inh red	HTT cytoprotect	HPGD inh	ALDH1A1 inh
O=C(COc1ccccc1)Nc1cccc(-c2nnc(-c3ccccc3)o2)c1	-13%	-15	-6%	-118%[0.074 µM]	4.5µM*	-3%
CCN(CC)C(=O)CSc1nc2sc(C)c(C)c2c(=O)[nH]1	4%	43	4%	1%	13µM*	u
S=c1[nH]nc(-c2cccnc2)n1-c1ccccc1	11%	-88*	-5%	-16%[10 µM]	-27%	7.9µM*
O=C(NCC1CCCO1)c1ccc(S(=O)(=O)N2CCC(c3nc4ccc(Cl)cc4[nH]3)CC2)cc1 (stereo not given)	-39%	-100*	10%	-7%[10 µM]	-24%	-6%
Cc1nn(-c2ccccc2)c(Cl)c1/C=N/Nc1nncc(=O)[nH]1	4%[9.22 µM]	x	8%	0%[10 µM]	x	x
C[C@]12C=CC(=O)C=C1CC[C@@H]1[C@H]3C[C@@H](O)[C@](O)(C(=O)CO)[C@@]3(C)C[C@H](O)[C@]12F	x	x	8%[21.6 µM]	-46%[17.1 µM]	-15%	7%[20.9 µM]
Cc1ccccc1CN1CCN(CC(=O)NCc2ccccc2)C1=O	-3%	u	2%	4.5µM*	-5%	-1%
Cc1cccc(NCc2ccccc2O)c1C	16%	-26	9%	8%[10 µM]	-19%	-8%
COc1ccc(C(=O)[C@H](Br)[C@H](Br)C(=O)O)cc1	x	x	-16%[14.2 µM]	-18%[10 µM]	-13%	0.28µM*
COc1ccc(C(=O)NC(=S)N2CCC(C)CC2)cc1	16%	-5	1%	-5%	22µM*	u
COc1ccccc1Nc1nnc(SCC(=O)Nc2nc(-c3ccc(F)cc3)cs2)s1	3%	x	35%	-43%	x	u
CCCCn1c(SCC(=O)c2ccc(O)c(O)c2)nc2ccsc2c1=O	-7%	-25	2%	11%[10 µM]	-5%	u
O=C(c1csnn1)N1CCC2(CCCN(Cc3ccccc3)C2)CC1	x	x	7%	3%	-6%	0%
Cc1ccc(N2C(=O)[C@@H]3[C@H](C2=O)C2c4ccccc4C=CN2[C@@H]3C(=O)c2ccco2)c(C)c1 (stereo not given in full)	21%	u	122%	4%[0.074 µM]	35µM*	7.9µM*
O=C1CN(C(=O)COC(=O)c2ccccc2NCc2ccco2)c2ccccc2N1	4%	u	7%	-13%	u	u
CN1CCN(C2=C(Cl)C(=O)N(c3ccc(Cl)c(Cl)c3)C2=O)CC1	16%	38	-2%	25%	-11%	25µM*
CC1CN2C(CCC(C)C2c2ccc(Br)cc2)C(=O)O1 (stereo not given)	x	x	x	-11%[10 µM]	x	28%[13.5 µM]
COc1ccc2c(c1)CCc1c(C(=O)N3CCCCCC3)noc1-2	-6%	25	8%	-36%	10µM*	u
NC1=C(c2ccc(F)cc2)C(=O)CS1	u	u	33%	6%	6.3µM*	20µM*
Cn1c(=O)cc(SCC(=O)N2CCCC2)c2ccc(Cl)cc21	-3%	76	4%	-15%	14µM*	u
Brc1ccc(-c2noc(COc3ccc4c(c3)CCC4)n2)o1	-29%	-80*	5%	0%[10 µM]	-16%	-7%

From PubChem
